# Active and inactive are the calls of the source.
# Assays:
# Albumin (Bos taurus) = Albumin (Bos taurus) (UniProt P02769); assay: compounds binding labelled BSA control protein – biochemical, small-molecule microarray, Alexa647 label, 635/667 nm fluorescence, artefact control for SMM control protein annotation, profiling panel (AID 1118); settings: BSA-A647 binding, fluorescence 635 nm, higher = more signal;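 further: score merges 667 nm emission intensity and signal-to-noise per printed compound spot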
# [1] = probe aXIP binding to arrayed compounds – biochemical, NeuroSMM set, 635/667 nm fluorescence, primary screen (AID 1119); settings: small-molecule microarray, higher = more signal, called active from +8 up or from −8 down;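 further: probe is the protein aXip251-270 applied at 1 µg/mL to compound-printed slides; binding of probe to printed compounds measured as 667 nm fluorescence plus signal to noise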
# [2] = probe aNOTCH3 binding on compound microarray – biochemical, small-molecule microarray, 635/667 nm fluorescence, primary screen (AID 1120); settings: higher = more signal;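 further: probe is a biotin-tagged antibody raised against NOTCH3 rather than NOTCH3 protein; score merges spot fluorescence near 667 nm with spot signal to noise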
# [3] = probe aNOTCH2 binding on compound microarray – biochemical, small-molecule microarray, 635/667 nm fluorescence, primary screen (AID 1121); settings: higher = more signal;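 further: score merges feature fluorescence read at 667 nm with its signal to noise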
# [4] = molecular target: Carbonic anhydrase 2 (Homo sapiens) (UniProt P00918); assay: compounds binding carbonic anhydrase 2 – biochemical, small-molecule microarray, Alexa647-labelled CAII, profiling panel (AID 1122); settings: CAII-A647 binding fluorescence, higher = more signal
# [5] = COS7 lysate on small-molecule microarray, probe aHis, 635 nm (AID 1123); settings: COS7 cell lysate, fluorescence, higher = more signal;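 further: z-score combines 667nm fluorescence intensity with signal-to-noise per printed compound spot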
# [6] = probe aLAP1 signal on lysate-treated microarray – cell lysate, small-molecule microarray, COS7 lysate, primary screen (AID 1124); settings: probe aLAP1, fluorescence, higher = more signal;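 further: lysate comes from COS7 cells expressing LAP1 and is applied at 0.3 µg/mL; score merges spot fluorescence near 667 nm with signal-to-noise over triplicate slides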
# Sam68 (KHDRBS1) = assay: compounds binding KHDRBS1 protein – biochemical, small-molecule microarray, 635 nm fluorescence, primary screen (AID 1125); settings: higher = more signal;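 further: score merges 667 nm channel intensity with signal to noise over triplicate slides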
# [7] = test system: Chordin-like protein 2 (CHRDL2); assay: compounds binding chordin-like 2 – biochemical, small-molecule microarray, 635 nm fluorescence, primary screen (AID 1126); settings: fluorescence 635 nm, higher = more signal;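 further: printed compound slides probed with Chrdl2 protein at 4 µg/mL for 1 h at 4 C; score merges 667 nm emission intensity with signal to noise over three replicate slides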
# [8] = molecular target: Concanavalin-A (Canavalia ensiformis) (UniProt P02866); assay: compounds binding concanavalin A lectin – biochemical, small-molecule microarray, Alexa647 label, 635 nm, artefact control for SMM control protein annotation, primary screen (AID 1127); settings: ConA-A647 binding fluorescence, higher = more signal;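 further: z combines 667 nm emission intensity with signal-to-noise across three replicate slides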
# Chain of Concanavalin-A (Canavalia ensiformis) (P02866 whole entry, looked up): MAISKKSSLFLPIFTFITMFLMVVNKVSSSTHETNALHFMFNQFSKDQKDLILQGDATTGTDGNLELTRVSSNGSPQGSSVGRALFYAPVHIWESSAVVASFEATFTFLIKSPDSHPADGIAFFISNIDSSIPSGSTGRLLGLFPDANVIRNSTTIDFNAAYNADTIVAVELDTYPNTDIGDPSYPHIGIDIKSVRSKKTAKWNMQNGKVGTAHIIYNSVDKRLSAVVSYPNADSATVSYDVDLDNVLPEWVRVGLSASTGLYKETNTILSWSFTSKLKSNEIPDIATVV
# Chain of Albumin (Bos taurus) (P02769 whole entry, looked up): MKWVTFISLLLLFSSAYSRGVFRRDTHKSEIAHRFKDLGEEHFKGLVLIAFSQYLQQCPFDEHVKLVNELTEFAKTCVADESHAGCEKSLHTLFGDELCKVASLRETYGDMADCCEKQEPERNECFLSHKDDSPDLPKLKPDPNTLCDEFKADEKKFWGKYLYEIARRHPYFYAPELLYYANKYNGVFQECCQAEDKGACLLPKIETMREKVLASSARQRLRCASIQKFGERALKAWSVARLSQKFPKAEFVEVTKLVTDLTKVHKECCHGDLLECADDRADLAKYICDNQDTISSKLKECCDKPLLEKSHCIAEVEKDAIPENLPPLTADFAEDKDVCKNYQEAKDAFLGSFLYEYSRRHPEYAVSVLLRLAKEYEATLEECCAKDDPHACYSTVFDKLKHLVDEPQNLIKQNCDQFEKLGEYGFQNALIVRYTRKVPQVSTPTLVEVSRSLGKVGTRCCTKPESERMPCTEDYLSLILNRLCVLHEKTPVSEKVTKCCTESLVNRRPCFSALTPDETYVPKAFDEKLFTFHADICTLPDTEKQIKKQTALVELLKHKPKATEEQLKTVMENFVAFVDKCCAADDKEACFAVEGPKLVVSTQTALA
SMILES,composite z-score (Albumin (Bos taurus)),composite Z-score [1],composite z-score [2],composite z-score [3],composite z-score [4],composite z-score [5],composite z-score [6],composite z-score (Sam68 (KHDRBS1)),composite z-score [7],composite z-score [8]
C=CCNC(=O)[C@@H]1[C@H]2C(=O)O[C@H](c3ccccc3)[C@H](c3ccccc3)N2[C@H](c2ccccc2OCCO)[C@@]12C(=O)N(C(=O)OCCOC)c1ccc(C#CCNC(N)=O)cc12,0.79,-0.105 (inactive),0.184,-0.0772,0.247,1.47,0.546,1.32,-0.182,0.959
CCCC=C(CCC)[C@@H](NS(=O)(=O)c1cccs1)c1ccc(C(=O)OC)cc1,1.06,-0.227 (inactive),0.17,0.0592,0.748,2.94,0.157,1.32,-1.19,1.17
O=C1OCCC/C=C\[C@H]2OC34C=CCN(Cn5nnc6ccccc65)C(=O)[C@H]3N(CCO)C(=O)[C@@H]4C12 (stereo not given in full),0.926,0.605 (inactive),0.0004,-0.0073,0.987,0.207,0.136,-0.642,-1.89,0.216
C#CCN(CC1=CCCCC1)[C@H](c1ccccc1Br)[C@@H](O)Cc1ccccc1,0.306,-0.356 (inactive),-0.344,-0.177,0.345,0.545,0.0773,0.516,-0.882,-0.679
CCOC(=O)C[C@H]1[C@H](OC(=O)Cc2ccc3c(c2)OCO3)[C@@H](NC(=O)c2ccc3ccccc3c2)c2cc(OCCCO)ccc2N1C(=O)c1ccccc1,0.601,-0.0185 (inactive),-0.0077,-0.14,0.32,1.04,0.186,1.09,0.308,0.541
COCCCN1C(=O)[C@@]2(c3ccc([N+](=O)[O-])cc3)CC(=O)N(C3CCCCC3)[C@@H]2c2ccc(CO)cc21,-0.132,0.0221 (inactive),-0.207,-0.153,-0.277,0.143,-0.322,0.134,0.778,0.734
O=C1O[C@H](c2ccccc2)[C@H](c2ccccc2)N2[C@H]1[C@@H](C(=O)O)[C@]1(C(=O)Nc3ccc(C#CCCO)cc31)[C@H]2c1ccc(O)cc1,0.279,0.0575 (inactive),-0.0014,-0.0467,0.501,0.651,0.514,0.0673,-0.823,-0.161
COC(=O)[C@@]1(Cc2ccccc2)[C@H]2c3cc(C(=O)N(C)C)n(CCSCCO)c3C[C@H]2CN1C(=O)c1ccccc1,0.569,0.376 (inactive),0.0893,0.0577,0.801,2.26,-0.154,0.555,-0.25,0.523
CC1CC/C=C\[C@H]2OC34C=CCN(c5ccc(Cl)cc5)C(=O)[C@H]3N(CCO)C(=O)[C@]4(C)C2C(=O)O1 (stereo not given in full),-0.0427,-0.0662 (inactive),-0.152,-0.149,0.902,-0.507,0.627,0.409,-0.961,-0.206
CN(C)C(=O)[C@@]1(Cc2ccccc2CN=[N+]=[N-])N=C(c2ccc(OCCCO)cc2)O[C@H]1c1ccccc1,0.722,-0.797 (inactive),0.103,0.112,0.277,2.69,0.624,1.28,-0.285,0.749
C=CC[C@@]1(C(=O)NCc2ccccc2)N=C(c2ccc(OCCCO)cc2)O[C@@H]1c1ccccc1N=[N+]=[N-],0.98,-0.108 (inactive),0.355,0.0186,0.712,3.18,0.736,1.3,-0.623,0.906
CCOC(=O)C[C@H]1[C@H](OC(=O)Cc2ccc3c(c2)OCO3)[C@@H](NC(=O)c2ccc(-c3ccccc3)cc2)c2cc(OCCCO)ccc2N1C(=O)c1ccc2ccccc2n1,0.238,-0.549 (inactive),-0.112,-0.182,0.0289,0.1,0.0968,0.202,0.415,0.643
CC(C)OC(=O)C=C1C[C@@H](c2ccccc2C(F)(F)F)O[C@@H](c2ccccc2C(F)(F)F)O1,0.629,-0.309 (inactive),-0.0044,-0.216,-0.0962,0.387,0.354,0.609,0.0577,0.257
COc1ccc(C(=O)Nc2ccc(CN3C(=O)[C@@]4(O[C@@H](CCn5cc([C@H](O)c6ccccc6)nn5)[C@H]([Si](C)(C)c5ccc(OC)cc5)[C@H]4C)c4ccccc43)cc2)cc1,0.0961,0.611 (inactive),-0.0377,-0.124,0.563,1.39,0.0085,0.876,-0.238,0.399
COCC(=C=CC[C@H](O)c1ccccc1OCCO)C[C@H](O)c1cc(Cl)cc(Cl)c1O,0.384,2.26 (inactive),-0.0077,-0.115,0.351,0.834,0.478,1.24,-0.383,0.689
O=C1C[C@]2(c3ccc([N+](=O)[O-])cc3)C(=O)N(CCN3CCOCC3)c3cc(CO)ccc3[C@H]2N1C1CCCCC1,0.883,-0.598 (inactive),-0.221,-0.0904,0.646,0.294,-0.467,0.197,-0.337,-0.172
[N-]=[N+]=NCc1ccccc1C[C@]1(C(=O)N2CCOCC2)N=C(c2ccc(OCCCO)cc2)O[C@H]1c1ccccc1N=[N+]=[N-],0.889,-0.235 (inactive),0.311,-0.0301,0.53,2.53,0.798,1.34,0.519,1.04
CC(C)C[C@@H]1NC(=O)[C@@H]2C[C@H](C(=O)NCCCCCN)[C@H](c3cccc(OCCO)c3)N2C1=O,1.02,0.425 (inactive),0.0992,-0.17,0.813,1.03,1.16,0.839,0.0186,1.2
CCOC(=O)C1=CCC(c2ccccc2)N(S(=O)(=O)CC[Si](C)(C)C)C1 (stereo not given),-0.149,0.0503 (inactive),-0.392,-0.188,-0.35,-0.177,-0.0394,-0.717,0.165,-0.0238
COC(=O)[C@@]1(Cc2ccc(OC)cc2)[C@H]2c3cc(C(=O)N4CCCC4)n(Cc4ccccc4)c3C[C@H]2CN1C(=O)c1ccccc1,1.05,0.401 (inactive),1.75,1.06,0.791,3.09,0.399,0.846,-0.401,1.08
O=C1O[C@H](c2ccccc2)[C@H](c2ccccc2)N2[C@H]1[C@@H](C(=O)N1CCN(c3ncccn3)CC1)[C@]1(C(=O)Nc3ccc(C#CC4=CCCCC4)cc31)[C@H]2c1ccc(O)cc1,0.444,-0.239 (inactive),0.0533,-0.0282,0.413,1.81,0.853,1.3,-0.0356,0.893
CC(=O)n1cc(C(O)C2C=CC3C(=O)N(C)C(=O)C3N2Nc2ccccc2)c2ccccc21 (stereo not given),0.712,-0.803 (inactive),0.235,0.027,0.562,1.84,-0.0989,1.11,1.25,0.897
C=CCOC(=O)[C@@H]1[C@H]2C(=O)O[C@H](c3ccccc3)[C@H](c3ccccc3)N2[C@H](c2ccc(OCCOC(=O)[C@@H]3C[C@@H]4C(=O)N[C@@H](CCCC[N+](C)(C)C)C(=O)N4[C@@H]3c3cccc(OCCO)c3)cc2)[C@@]12C(=O)Nc1ccc(I)cc12,0.769,0.516 (inactive),0.0257,-0.0666,0.46,1.9,0.0596,1.29,1.21,1.19
COCCOC(=O)N1C(=O)[C@@]2(c3cc(C#CCNC(N)=O)ccc31)[C@H](C(=O)NC[C@H](O)c1ccccc1)[C@H]1C(=O)O[C@H](c3ccccc3)[C@H](c3ccccc3)N1[C@@H]2c1ccccc1OCCO,0.509,0.529 (inactive),0.411,0.0156,0.296,1.28,0.854,1.28,0.209,1.01
O=C1O[C@H](c2ccccc2)[C@H](c2ccccc2)N2[C@H]1[C@@H](C(=O)Nc1nc3ccccc3s1)[C@]1(C(=O)Nc3ccc(C#CC4(O)CCCCCC4)cc31)[C@H]2c1ccc(OCCO)cc1,0.8,0.905 (inactive),-0.0562,0.146,0.219,1.46,1.7,1.3,0.508,1.11
C#CCN(Cc1ccccc1Br)C(/C=C/c1ccccc1)CO (stereo not given),-0.406,-0.177 (inactive),-0.212,-0.18,-0.22,-0.163,-0.146,-0.271,0.188,-1.25
O=C1[C@H]2C=C(Br)[C@H](C[C@@H]2OCCCCO)[C@@]12CO2,0.0664,0.572 (inactive),-0.0918,-0.162,-0.191,-0.574,0.102,-0.264,0.483,-0.0118
CC(C)[C@@H](CO)NC(=O)[C@H]1[C@@H](c2ccccc2)N(c2ccccc2)O[C@@H]1C,0.595,0.365 (inactive),-0.0573,-0.162,0.459,0.46,0.145,-0.238,0.207,-0.271
